Laboratory results: PubChem BioAssay (EPA / NIEHS)
Calls of active or inactive are those of the source. The calls were made as follows: active = hit-call score of the fitted dose curve at least 0.9, where 1 is the maximum; inactive = score below 0.9.

Legend:
Settings in all cases: mRNA level, 48 h; actives raise or lower the signal
[1] = read-out: JUN Transcription Factor, JUN (gene 3725); assay: LTEA_HepaRG_JUN: Life Technologies and Expression Analysis (LTEA) Assay for JUN Transcription Factor using HepaRG (AID 2283513)
How it was run: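 HepaRG, 48 h exposure, 8-pt half-log series top 100 uM, 0.5% DMSO, duplicate. JUN mRNA by qRT-PCR (Fluidigm), housekeeping-normalized (ACTB/GAPDH/POLR2A); bidirectional curve fit vs DMSO baseline.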

[2] = read-out: Lipase C (LIPC), LIPC (gene 3990); assay: LTEA_HepaRG_LIPC: Life Technologies and Expression Analysis (LTEA) Assay for Lipase C (LIPC) using HepaRG (AID 2283514)
How it was run: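 LIPC expression was quantified by qRT-PCR against three housekeeping genes (ACTB, GAPDH, POLR2A). Differentiated human HepaRG cells received eight half-log doses (top 100 uM, 0.5% DMSO) in duplicate for 48 h; fitting bidirectional relative to DMSO.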

[3] = read-out: Lipoprotein lipase (LPL), LPL (gene 4023); assay: LTEA_HepaRG_LPL: Life Technologies and Expression Analysis (LTEA) Assay for Lipoprotein lipase (LPL) using HepaRG (AID 2283515)
How it was run: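 LPL transcript levels quantified by TaqMan qRT-PCR against three housekeeping genes after 48 h chemical treatment of HepaRG cells. Eight-point half-log series from 100 uM in 0.5% DMSO, tested in duplicate; bidirectional fitting versus vehicle.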

[4] = read-out: MicroRNA 122 (MIR122), gene 406906; assay: LTEA_HepaRG_MIR122: Life Technologies and Expression Analysis (LTEA) Assay for MicroRNA 122 (MIR122) using HepaRG (AID 2283516); also: the transcript read is the microRNA miR-122
How it was run: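 qRT-PCR read-out (TaqMan, Fluidigm array), normalized to three housekeeping genes; HepaRG cells dosed 48 h at 8 concentrations up to 100 uM in 0.5% DMSO, duplicate; gain or loss fitted against DMSO baseline.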

[5] = read-out: matrix metalloproteinase-10 (MMP10), MMP10 (gene 4319); assay: LTEA_HepaRG_MMP10: Life Technologies and Expression Analysis (LTEA) Assay for matrix metalloproteinase-10 (MMP10) using HepaRG (AID 2283517)
How it was run: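 Expression measured by TaqMan qRT-PCR with ACTB/GAPDH/POLR2A normalisation after 48 h chemical exposure of HepaRG cells. Eight half-log concentrations, top 100 uM, 0.5% DMSO vehicle, duplicates; gain or loss fitted against vehicle.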

[6] = read-out: MYC, MYC (gene 4609); assay: LTEA_HepaRG_MYC: Life Technologies and Expression Analysis (LTEA) Assay for MYC using HepaRG (AID 2283518)
How it was run: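 MYC transcript changes, up or down relative to 0.5% DMSO, from TaqMan qRT-PCR normalized to three housekeeping genes. Human HepaRG cultures received chemicals for 48 h at eight half-log concentrations up to 100 uM, in duplicate.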

[7] = read-out: matrix metalloproteinase-3 (MMP3), MMP3 (gene 4314); assay: LTEA_HepaRG_MMP3: Life Technologies and Expression Analysis (LTEA) Assay for matrix metalloproteinase-3 (MMP3) using HepaRG (AID 2283519)
How it was run: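 Fluidigm-based TaqMan qRT-PCR, normalized to ACTB, GAPDH and POLR2A and fitted bidirectionally versus 0.5% DMSO, measured transcript levels. Treatment: duplicate 48 h exposures of HepaRG cells, ~100,000/well, to eight half-log concentrations topping at 100 uM.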

[8] = read-out: Paternally Expressed 10 (PEG10), PEG10 (gene 23089); assay: LTEA_HepaRG_PEG10: Life Technologies and Expression Analysis (LTEA) Assay for Paternally Expressed 10 (PEG10) using HepaRG (AID 2283520);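 as to AC50: PEG10 transcript by qRT-PCR normalised to ACTB GAPDH and POLR2A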
How it was run: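 qRT-PCR read-out: PEG10 mRNA normalised to three housekeeping genes, fitted bidirectionally against 0.5% DMSO vehicle. HepaRG cells received test chemicals for 48 h in serum-free induction medium, 8 points, top 100 uM, half-log steps.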

[9] = read-out: Nuclear factor NF-kappa-B p105 subunit (Homo sapiens) (UniProt P19838); assay: LTEA_HepaRG_NFKB1: Life Technologies and Expression Analysis (LTEA) Assay for Nuclear Factor Kappa B Subunit 1 (NFKB1) using HepaRG (AID 2283521);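 also: differentiated human HepaRG liver cells in serum-free induction medium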
How it was run: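 NFKB1 transcript was measured by TaqMan qRT-PCR on Fluidigm arrays, normalised to three housekeeping genes and fitted in both directions against 0.5% DMSO. HepaRG cells were dosed in duplicate for 48 h in serum-free induction medium, eight half-log steps from 100 uM.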

[10] = read-out: Protein phosphatase 2A (PPP2R4), PTPA (gene 5524); assay: LTEA_HepaRG_PPP2R4: Life Technologies and Expression Analysis (LTEA) Assay for Protein phosphatase 2A (PPP2R4) using HepaRG (AID 2283522)
How it was run: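 HepaRG, 48 h exposure, 8-pt half-log series from 100 uM, 0.5% DMSO vehicle, duplicates. Readout: PPP2R4 mRNA, Fluidigm qRT-PCR, housekeeping-normalized. Bidirectional curve fit vs DMSO baseline.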

[11] = read-out: Phosphatase and tensin (PTEN), PTEN (gene 5728); assay: LTEA_HepaRG_PTEN: Life Technologies and Expression Analysis (LTEA) Assay for Phosphatase and tensin (PTEN) using HepaRG (AID 2283523)
How it was run: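 Read-out: TaqMan qRT-PCR of PTEN transcript, normalized to three housekeeping genes, fitted in both directions against 0.5% DMSO. Differentiated human HepaRG cultures received chemicals for 48 h, eight-point half-log series topping at 100 uM.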

[12] = read-out: solute carrier (SLC22A1), SLC22A1 (gene 6580); assay: LTEA_HepaRG_SLC22A1: Life Technologies and Expression Analysis (LTEA) Assay for solute carrier (SLC22A1) using HepaRG (AID 2283524);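 as to AC50: differentiated human HepaRG liver cells in serum-free induction medium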
How it was run: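 Transcript level of SLC22A1 quantified by qRT-PCR (normalized to three housekeeping genes) after 48 h chemical exposure of HepaRG cells, eight concentrations up to 100 µM, half-log steps, 0.5% DMSO vehicle. Gain or loss relative to DMSO fitted bidirectionally.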

[13] = read-out: Pyruvate Dehydrogenase Kinase 4 (PDK4), PDK4 (gene 5166); assay: LTEA_HepaRG_PDK4: Life Technologies and Expression Analysis (LTEA) Assay for Pyruvate Dehydrogenase Kinase 4 (PDK4) using HepaRG (AID 2283525)
How it was run: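 Readout is qRT-PCR of PDK4 transcript, normalized to three housekeeping genes, with bidirectional fitting against 0.5% DMSO vehicle. Differentiated HepaRG cells were treated 48 h in serum-free induction medium, duplicate wells, eight-point half-log series topping at 100 uM.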

[14] = read-out: NAD(P)H dehydrogenase [quinone] 1 (NQO1), NQO1 (gene 1728); assay: LTEA_HepaRG_NQO1: Life Technologies and Expression Analysis (LTEA) Assay for NAD(P)H dehydrogenase [quinone] 1 (NQO1) using HepaRG (AID 2283526)
How it was run: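 qRT-PCR read-out (Fluidigm TaqMan), normalized to three housekeeping genes, after 48 h chemical exposure of HepaRG cells. Concentrations: eight points, top 100 uM, half-log steps, 0.5% DMSO vehicle. Gain or loss of signal fitted relative to DMSO.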

[15] = read-out: Nuclear factor erythroid 2-related factor 2 (Homo sapiens) (UniProt Q16236); assay: LTEA_HepaRG_NFE2L2: Life Technologies and Expression Analysis (LTEA) Assay for Nuclear factor erythroid 2-related factor 2 (NFE2L2) Transcription Factor using HepaRG (AID 2283527)
How it was run: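 NFE2L2 transcript level was read by qRT-PCR (housekeeping ACTB/GAPDH/POLR2A normalisation) after 48 h chemical treatment of HepaRG in serum-free induction medium. Duplicate 8-point half-log curves, top 100 uM, 0.5% DMSO vehicle; up- or down-regulation fitted against vehicle.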

[16] = read-out: succinate dehydrogenase complex iron sulfur subunit B (SDHB), SDHB (gene 6390); assay: LTEA_HepaRG_SDHB: Life Technologies and Expression Analysis (LTEA) Assay for succinate dehydrogenase complex iron sulfur subunit B (SDHB) using HepaRG (AID 2283528)
How it was run: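 SDHB transcript level read by TaqMan qRT-PCR, housekeeping-normalised (ACTB, GAPDH, POLR2A), after 48 h chemical treatment of plated HepaRG cells; eight concentrations top 100 uM, half-log steps, 0.5% DMSO, duplicates; fitted both directions against DMSO.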

[17] = read-out: Signal transducer and activator of transcription 3 (Homo sapiens) (UniProt P40763); assay: LTEA_HepaRG_STAT3: Life Technologies and Expression Analysis (LTEA) Assay for Signal transducer and activator of transcription (STAT3) using HepaRG (AID 2283529)
How it was run: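 STAT3 transcript quantified by qRT-PCR against three housekeeping genes (ACTB, GAPDH, POLR2A), fitted both directions relative to DMSO. HepaRG cultures exposed 48 h to eight half-log concentrations, top 100 uM, 0.5% DMSO, serum-free induction medium.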

[18] = read-out: solute carrier (SLCO1B1), SLCO1B1 (gene 10599); assay: LTEA_HepaRG_SLCO1B1: Life Technologies and Expression Analysis (LTEA) Assay for solute carrier (SLCO1B1) using HepaRG (AID 2283530)
How it was run: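 SLCO1B1 transcript levels were quantified by TaqMan qRT-PCR using three housekeeping genes for normalization. This followed 48 h chemical exposure (100 uM top, half-log, 8 points, 0.5% DMSO) of HepaRG liver cells, with gain or loss fitted relative to DMSO.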

[19] = read-out: sulfotransferase 2A1 (SULT2A1), SULT2A1 (gene 6822); assay: LTEA_HepaRG_SULT2A1: Life Technologies and Expression Analysis (LTEA) Assay for sulfotransferase 2A1 (SULT2A1) using HepaRG (AID 2283531)
How it was run: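 Expression change of SULT2A1, by qRT-PCR with three housekeeping-gene normalization, was scored bidirectionally versus DMSO. Cells: differentiated HepaRG, dosed in duplicate for 48 h across 8 points, highest 100 µM, half-log dilution, 0.5% DMSO.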

[20] = read-out: Transforming Growth Factor (TGFA), TGFA (gene 7039); assay: LTEA_HepaRG_TGFA: Life Technologies and Expression Analysis (LTEA) Assay for Transforming Growth Factor (TGFA) using HepaRG (AID 2283532)
How it was run: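 TGFA transcript quantified by qRT-PCR (Fluidigm arrays) against three housekeeping genes, after 48 hours chemical treatment of HepaRG cells. Top concentration 100 uM with half-log dilutions, 8 points, duplicates, 0.5% DMSO.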

Measured: AC50

Chain of Signal transducer and activator of transcription 3 (Homo sapiens) (P40763 whole entry, looked up): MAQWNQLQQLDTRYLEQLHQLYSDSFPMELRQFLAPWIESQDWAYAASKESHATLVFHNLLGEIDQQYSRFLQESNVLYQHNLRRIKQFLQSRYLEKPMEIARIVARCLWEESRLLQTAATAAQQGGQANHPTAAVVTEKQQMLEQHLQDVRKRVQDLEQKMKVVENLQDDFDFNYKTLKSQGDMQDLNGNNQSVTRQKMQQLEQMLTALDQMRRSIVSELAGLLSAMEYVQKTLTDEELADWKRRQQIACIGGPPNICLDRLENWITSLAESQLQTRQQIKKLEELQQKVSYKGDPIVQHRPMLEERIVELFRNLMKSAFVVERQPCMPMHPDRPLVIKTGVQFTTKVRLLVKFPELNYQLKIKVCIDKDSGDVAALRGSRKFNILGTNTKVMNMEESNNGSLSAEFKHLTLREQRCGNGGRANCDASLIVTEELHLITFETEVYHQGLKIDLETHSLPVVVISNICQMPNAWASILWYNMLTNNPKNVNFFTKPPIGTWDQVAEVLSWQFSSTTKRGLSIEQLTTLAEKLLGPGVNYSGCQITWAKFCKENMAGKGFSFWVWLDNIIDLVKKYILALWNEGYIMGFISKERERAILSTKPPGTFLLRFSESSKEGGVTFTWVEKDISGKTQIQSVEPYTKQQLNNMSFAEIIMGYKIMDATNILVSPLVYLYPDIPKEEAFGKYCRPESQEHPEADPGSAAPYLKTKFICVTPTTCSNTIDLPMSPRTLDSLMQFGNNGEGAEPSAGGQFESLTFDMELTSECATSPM
Chain of Nuclear factor erythroid 2-related factor 2 (Homo sapiens) (Q16236 whole entry, looked up): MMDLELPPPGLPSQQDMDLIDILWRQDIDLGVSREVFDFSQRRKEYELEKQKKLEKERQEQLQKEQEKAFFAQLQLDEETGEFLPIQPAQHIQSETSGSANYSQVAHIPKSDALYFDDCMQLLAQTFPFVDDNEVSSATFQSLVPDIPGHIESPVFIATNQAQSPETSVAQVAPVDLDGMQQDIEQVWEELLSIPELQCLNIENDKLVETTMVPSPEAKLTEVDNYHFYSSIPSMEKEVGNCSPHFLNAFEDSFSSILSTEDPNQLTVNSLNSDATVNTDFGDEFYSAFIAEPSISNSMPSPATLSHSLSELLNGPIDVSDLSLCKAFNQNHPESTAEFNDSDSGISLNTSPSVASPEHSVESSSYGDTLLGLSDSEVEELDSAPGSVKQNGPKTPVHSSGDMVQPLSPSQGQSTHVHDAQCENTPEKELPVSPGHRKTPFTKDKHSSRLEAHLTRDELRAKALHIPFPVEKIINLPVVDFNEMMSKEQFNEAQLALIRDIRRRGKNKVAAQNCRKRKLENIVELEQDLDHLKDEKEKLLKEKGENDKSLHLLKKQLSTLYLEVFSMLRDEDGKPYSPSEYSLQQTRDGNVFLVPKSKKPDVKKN
Chain of Nuclear factor NF-kappa-B p105 subunit (Homo sapiens) (P19838 whole entry, looked up): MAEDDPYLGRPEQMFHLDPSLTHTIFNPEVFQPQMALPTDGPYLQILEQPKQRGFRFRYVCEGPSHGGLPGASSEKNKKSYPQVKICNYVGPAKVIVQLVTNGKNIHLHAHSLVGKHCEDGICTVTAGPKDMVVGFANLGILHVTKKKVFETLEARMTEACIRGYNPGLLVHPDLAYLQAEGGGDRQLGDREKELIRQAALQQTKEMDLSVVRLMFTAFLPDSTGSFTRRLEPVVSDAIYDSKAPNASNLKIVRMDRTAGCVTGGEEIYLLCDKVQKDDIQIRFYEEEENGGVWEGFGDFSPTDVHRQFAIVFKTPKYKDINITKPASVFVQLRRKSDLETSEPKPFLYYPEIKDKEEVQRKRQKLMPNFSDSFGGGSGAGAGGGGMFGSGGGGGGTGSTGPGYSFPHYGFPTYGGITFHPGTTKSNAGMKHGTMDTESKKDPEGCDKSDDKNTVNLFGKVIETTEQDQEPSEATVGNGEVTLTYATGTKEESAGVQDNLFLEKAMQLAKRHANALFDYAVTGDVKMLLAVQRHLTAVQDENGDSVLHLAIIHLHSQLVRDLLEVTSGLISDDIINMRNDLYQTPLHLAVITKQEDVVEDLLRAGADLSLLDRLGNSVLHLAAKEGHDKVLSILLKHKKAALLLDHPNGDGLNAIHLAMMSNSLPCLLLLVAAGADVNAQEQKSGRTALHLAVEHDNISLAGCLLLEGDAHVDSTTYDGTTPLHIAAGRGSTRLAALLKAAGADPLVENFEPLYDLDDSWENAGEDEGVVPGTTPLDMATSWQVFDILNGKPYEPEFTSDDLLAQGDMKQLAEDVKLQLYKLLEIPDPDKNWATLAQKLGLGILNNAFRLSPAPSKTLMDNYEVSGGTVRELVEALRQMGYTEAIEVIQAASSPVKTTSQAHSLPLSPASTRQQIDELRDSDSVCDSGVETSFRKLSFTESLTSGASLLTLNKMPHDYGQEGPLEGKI

C=CCc1cc(S(=O)(=O)c2ccc(O)c(CC=C)c2)ccc1O
active: [2] 84.9 µM | [3] 93.4 µM | [4] 82 µM | [5] 93.2 µM | [6] 90 µM | [7] 92.2 µM | [8] 71 µM | [11] 50 µM | [12] 89 µM | [13] 81.1 µM | [18] 85.4 µM | [19] 81.2 µM
inactive: [1] | [9] | [10] | [14] | [15] | [16] | [17] | [20]

CCCCCOC(C)=O
inactive: all assays above

OC[C@H]1O[C@@](CO)(O[C@H]2O[C@H](CO)[C@@H](O)[C@H](O)[C@H]2O)[C@@H](O)[C@@H]1O
inactive: all assays above

CC(=O)c1ccccc1
inactive: all assays above

CCc1ccc(O)c(C(C)(C)C)c1
inactive: all assays above

Cn1cc[nH]c1=S
inactive: all assays above

NC(N)=O
inactive: all assays above

O=C(O)[C@H](O)[C@@H](O)C(=O)O
inactive: all assays above

CCCC(CCC)C(=O)O
inactive: all assays above

CC[C@H](C)C(=O)O[C@H]1C[C@H](O)C=C2C=C[C@H](C)[C@H](CC[C@@H](O)C[C@@H](O)CC(=O)O)[C@H]21
inactive: all assays above

OC(CCl)CCl
inactive: all assays above

O=C(O)c1cccc(C[C@@H]2COc3ccc(OCc4nc5cc(F)ccc5s4)cc3[C@@H]2O)c1
active: [8] 50 µM | [12] 93.4 µM | [18] 92.3 µM
inactive: all other assays above
